# Experimental data taken from PubChem BioAssay (NCI).
# The panel holds about 83,000 compounds, 20% with a hit somewhere; the sample as a whole holds those more often.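 Plates (96-well) were seeded with cells, treated with compound at one concentration, and incubated for 48 hours before percent growth was determined.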 A number with no mark means an inactive call. Activity calls are given as the source filed them. How the source made its calls: active means growth percent below 10; inactive means the rest.
# How the values were obtained:
# Assay in all cases: NCI-60 one-dose screen, 48 h (100 = growth as untreated, 0 = no growth, -100 = all killed)
# Conditions in all cases: 10 µM unless noted
# DU-145 prostate = tested on: DU-145 prostate
# K-562 leukemia = tested on: K-562 leukemia
# MALME-3M melanoma = tested on: MALME-3M melanoma
# MDA-MB-231 breast = tested on: MDA-MB-231 breast
# RXF 393 renal = tested on: RXF 393 renal
# SF-268 CNS = tested on: SF-268 CNS
# SF-295 CNS = tested on: SF-295 CNS
# SF-539 CNS = tested on: SF-539 CNS
# UACC-257 melanoma = tested on: UACC-257 melanoma
# M14 melanoma = tested on: M14 melanoma
SMILES,growth (DU-145 prostate),growth (K-562 leukemia),growth (MALME-3M melanoma),growth (MDA-MB-231 breast),growth (RXF 393 renal),growth (SF-268 CNS),growth (SF-295 CNS),growth (SF-539 CNS),growth (UACC-257 melanoma),growth (M14 melanoma)
CC1(c2ccc(Cl)cc2)OC(=O)CC(=O)O1,108%,113%,89%,98.2%,113%,100%,120%,102%,109%,101%
Clc1ccccc1-c1nc2ccccc2[nH]1,110%,89.6%,101%,102%,99.9%,102%,96%,94.6%,113%,85.8%
CC(C)(C)OC(=O)NCCc1ccc(N=C=S)cc1,64.6%,57%,54.8%,88.4%,54.9%,71.9%,55.5%,69.2%,78.9%,75.3%
C=C1CCC2C3(C)COC(c4c(OC)cccc4OC)OC3CCC2(C)C1C/C=C1/C(=O)OCC1O (stereo not given),21%,37.9%,109%,86.7%,-28.7% (active),67%,85.1%,66.7%,59.6%,39.9%
COc1ccc(/C=C2\N=C(c3ccccc3)N(C(=O)c3ccccc3O)NC2=O)cc1,110%,86.5%,89.9%,84.6%,105%,108%,92.9%,95.3%,110%,98.8%
COc1ccc(-c2ccc(-c3ccc(C(=N)N)s3)s2)cc1Cl,0.775% (active),-37.4% (active),64.3%,-42.3% (active),-87.5% (active),76.8%,10.8%,65.7%,106%,97.2%
C=C(C)[C@@H]1C[C@@H]2Cc3cc(Cl)ccc3N1O2,123%,97.7%,91.4%,99.2%,104%,106%,108%,99.6%,102%,95.3%
C=C1C(=O)O[C@@H]2[C@@H]3O[C@@](C)(CC/C=C(\C)CCC[C@@H]2C)[C@H](O)C[C@@H]13,50.1%,18.6%,55.2%,68.2%,27%,67.9%,81.8%,58.3%,67.9%,-1.2% (active)
C=C1c2nc3ccccc3n2C=C(c2ccc(Cl)cc2)N1Cc1ccccc1,103%,59.1%,94.5%,85.4%,65.7%,90.3%,89.8%,96.4%,75.4%,85.2%
NC1=NN(O)C2=CC([N+](=O)[O-])C=CC2=N1 (stereo not given),114%,103%,137%,118%,115%,101%,117%,98.5%,94.8%,113%
Brc1cccc(-c2cc(-c3ccc4nccnc4c3)[nH]n2)c1,17.7% [25 µM],11.9% [25 µM],59.2% [25 µM],28.3% [25 µM],-12.8% [25 µM] (active),41.1% [25 µM],7.1% [25 µM] (active),-35.2% [25 µM] (active),91.2% [25 µM],23.5% [25 µM]
Clc1cc(Cl)c2nc(-c3ccc(-c4ccc(/C=N/NC5=NCCN5)cc4)s3)cn2c1,87.4%,3.66% (active),74.9%,73.9%,81.4%,86%,98.3%,63.5%,99%,97.8%
Cc1csc(NC(c2ccccc2)c2c(C)nc3ccccn23)n1 (stereo not given),110%,88.1%,97.2%,96.8%,122%,103%,87.1%,101%,94.8%,95.3%
COc1ccc(-c2nc3sc(-c4cc(OC)c(OC)c(OC)c4)nn3c2/C=C2/C(=O)Nc3ccc(F)cc32)cc1,-61.9% (active),19.9%,-48.3% (active),-31% (active),-32% (active),-7.6% (active),-17.2% (active),97.7%,-25% (active),-53.4% (active)
COc1ccc(-c2nc(N3CCCC3=O)sc2Br)cc1OC,114%,94%,111%,93.7%,89.9%,104%,93.5%,96.9%,98.5%,116%
NC(N)=Nc1nc2ccccc2o1,89.3%,104%,119%,103%,114%,88.4%,112%,96.2%,121%,80%
COc1ccc(-c2nc(-c3nc4cc(C)c(C)cc4[nH]3)cc3c2[nH]c2ccccc23)cc1,84.7%,11.4%,73.1%,-49.5% (active),-63.8% (active),80.5%,25.4%,5.88% (active),89.1%,70.2%
CCn1c2ccccc2c2cc(NC(=O)Nc3ccc([N+](=O)[O-])cc3C)ccc21,65.7%,8.55% (active),64.5%,29.3%,-31.1% (active),64.9%,13.1%,47%,20%,32.6%
CC(C)CSc1nc(NN)c(C#N)c(-c2ccc(F)cc2)n1,66.5%,58.8%,95.5%,86.8%,79.3%,62.6%,44.7%,65.9%,105%,78.9%
NC1=C(/C(N)=N/O)C(c2ccccc2)c2ccc3ccccc3c2O1 (stereo not given),9% (active),13.2%,46.4%,8.69% (active),-14.1% (active),33%,-0.153% (active),-32.4% (active),46.7%,11.7%
CCCCOc1ccc(/C=C2/SC(N3CCOCC3)=NC2=O)cc1OCC,99.4%,86.4%,93.1%,83.8%,94.6%,99.2%,100%,86.4%,108%,91.8%
COC(=O)C1CCCN1C(=O)[C@@H]1CCCN1C(=O)[C@H](Cc1c[nH]c2ccccc12)NC(=S)Nc1cc(C(F)(F)F)cc(C(F)(F)F)c1 (stereo not given in full),52.5%,38.3%,81.7%,14.4%,43.7%,51.5%,25.1%,55.4%,62.4%,60.9%
COc1ccc2[nH]c(=O)c3c4ccccc4cn3c2c1,11.3%,4.25% (active),12.6%,28.5%,-25.2% (active),1.5% (active),-2.6% (active),9.14% (active),51.3%,23.9%
c1ccc(Nc2nc(Nc3ccccc3)nc(Nc3ccccc3)n2)cc1,93.6%,92.7%,88.7%,79.2%,84.3%,106%,69%,90.7%,82.9%,89%
O=[N+]([O-])c1ccc(Sc2ncccn2)c([N+](=O)[O-])c1,11.1%,12.7%,75.8%,68.6%,-38.6% (active),52.8%,111%,96.7%,29.4%,62.5%
COc1cc2c(c(OC)c1OC)-c1ccc(N)c(=O)cc1[C@@H](NC(C)=O)CC2,-28.8% (active),17.3%,58.4%,-9.55% (active),-5.16% (active),17.9%,17.7%,-14% (active),61.2%,-21.8% (active)
COc1ccc(-c2cc3c(OC)c(OC)c(OC)cc3oc2=O)cc1,73.3%,26.1%,46.9%,57.8%,81.4%,66.8%,54.3%,59.9%,82.4%,28.9%
